# PubChem BioAssay (EPA / NIEHS)
# Where “and” joins values, the source holds several entries; their conditions need not be identical. Equal values may be shown once. Calls of active or inactive are those of the source. Rule for the calls: active = hit-call score of the fitted dose curve at least 0.9, where 1 is the maximum; inactive = score below 0.9.
# Read-out: Monocyte Chemoattractant Protein-1 (MCP1), CCL2 (gene 6347)
# Assay: BSK_3C_MCP1: BioMAP Diversity Plus: 3C Assay for Monocyte Chemoattractant Protein-1 (MCP1) Biomarker Activity (AID 2283017)
# Conditions: primary human endothelial cells (HUVEC); actives raise or lower the signal
# Protocol: BSK_3C is a cell-based, multiplexed-readout assay that uses umbilical vein endothelium, a human vascular primary cell, with measurements taken at 24 hours after chemical dosing in a 96-well plate.BSK_3C_MCP1 is an assay component measured in the BSK_3C assay. It measures MCP-1 antibody related to regulation of gene expression using ELISA technology.Data from the assay component BSK_3C_MCP1 was analyzed into 1 assay endpoint. This assay endpoint, BSK_3C_MCP1, was analyzed with bidirectional fitting relative to DMSO as the negative control and baseline of activity. Using a type of binding reporter, gain or loss-of-signal activity can be used to understand changes in the signaling as they relate to the gene CCL2. Furthermore, this assay endpoint can be referred to as a primary readout, because this assay has produced multiple assay endpoints where this one serves a signaling function. To generalize the intended target to other relatable targets, this assay endpoint is annotated to the cytokine intended target family, where the subfamily is chemotactic factor.
# The levels of cell surface (or secreted, indicated by the prefix "s") biomarker endpoints were measured by ELISA. Overt cytotoxicity to cells in confluent adherent cultures (all systems other than the BT system) was assessed by measuring total protein levels using sulforhodamine B (SRB) staining in parallel cultures at the time of biomarker measurements, indicated as SRB endpoints. For proliferation assays for adherent cell types, individual cell types are cultured at sub-confluence and relative cell numbers quantified by SRB staining at time points optimized for each system (48 h: 3C and CASM3C systems; 72 h: BT and HDF3CGF systems; 96 h: SAg system). SRB was performed by staining cells with 0.1% SRB after fixation with 10% TCA and reading wells at 560 nm.Viability and proliferation of PBMC (T cells) was quantified by Alamar Blue reduction for the SAg and BT systems. For PBMC viability (referred to as PBMC Cytotoxicity within the assay endpoint names), cells were plated (75,000/well in a 96-well plate) and then chemical samples added for 1 h before addition of activators, SEB and TSST-1 (20 ng/mL final concentration each). Cells were incubated for 90 h. Then, Alamar Blue (20 uL/well) (Invitrogen, Cat DAL1100) was added for 6 h, and the plates were read with a fluorescence microplate reader at 546/580 nm (excitation/emission). For PBMC proliferation, cells were plated and activated as above but incubated for only 16 h prior to addition of Alamar Blue. Plates were read after 6 h.
Compound,outcome,AC50
COc1cc(CNC(=O)CCCC/C=C/C(C)C)ccc1O,inactive,–
O=C(C(=O)c1ccccc1)c1ccccc1,inactive,–
CCC[Si](OC(C)=O)(OC(C)=O)OC(C)=O,inactive,–
O=[N+]([O-])c1cc(S(=O)(=O)Nc2ccccc2)ccc1Nc1ccccc1,–,32.3 µM (active) and 30 µM (active)
OC(C(F)(F)F)(C(F)(F)F)C(O)(C(F)(F)F)C(F)(F)F,–,49.9 µM (active) and 50.5 µM (active)
Cc1cc(-n2nc3ccc(Cl)cc3n2)c(O)c(C(C)(C)C)c1,inactive,–
Sc1nc2ccccc2s1,inactive,–
COC(=O)/C=C\C(=O)OC,inactive,–
COc1ccccc1Oc1c(NS(=O)(=O)c2ccc(C(C)(C)C)cc2)nc(-c2ncccn2)nc1OCCO,inactive,–
CCCCCCC(O)CCCCCCCCCCC(=O)OC (configuration not stated),inactive,–
Cc1c(C(N)=O)cc([N+](=O)[O-])cc1[N+](=O)[O-],inactive,–
CCCCC(CC)COC(=O)C=Cc1ccc(OC)cc1 (configuration not stated),–,33 µM (active)
CC(C)CC(=O)CC(C)CC(C)C (configuration not stated),–,31.2 µM (active)
C1CN(CCOCCN2CCOCC2)CCO1,inactive,–
COc1ccc(C(=O)c2ccccc2O)c(O)c1,inactive,–
CCCCCCCCCCC1CO1 (configuration not stated),–,31 µM (active)
CN(C)Cc1cc(C(C)(C)C)c(O)c(C(C)(C)C)c1,inactive,–
CN(C)c1ccc(C(c2ccccc2)c2ccc(N(C)C)cc2)cc1,–,11.9 µM (active)
CCC(C)=NO,inactive,–
Cc1cccnc1,inactive,–
CC(C)C1OCCN1CCOC(=O)NCCCCCCNC(=O)OCCN1CCOC1C(C)C (configuration not stated),inactive,–
CC[N+](CC)(CC(=O)Nc1c(C)cccc1C)Cc1ccccc1,inactive,–
Oc1cccc2ccccc12,inactive,–
CCCCCCCCCC/C=C/C1CC(=O)OC1=O (configuration not stated),inactive,–
CN(C)CCC(c1ccc(Cl)cc1)c1ccccn1 (configuration not stated),inactive,–
CCCCCCCCCCCCCCCCCC[N+](C)(C)C,–,1.68 µM (active)
CC[N+](CC)(CC(=O)Nc1c(C)cccc1C)Cc1ccccc1 (tested in a mixture with another compound),inactive,–
